# Experimental data from the supplement of paper PMC11732987, “Enantioselective OTUD7B fragment discovery through chemoproteomics screening and high-throughput optimisation” (Communications Chemistry, 2025).
# Unmarked numbers belong to inactive results.
# Experiments:
# Assay in all cases: log2 ratio of Biotin-Ahx-Ub-VS probe labelling (fragment/DMSO); higher = less target engagement (more negative = stronger competition), active = hit call of the paper (q ≤ 0.05, log2 ratio ≤ -1)
# Details in all cases: compound concentration: 200 uM; treatment time: 3 h
# USP34 = USP34 (UniProt Q70CQ2)
# USP34, sequence (Q70CQ2 whole entry, the tested form may be a part): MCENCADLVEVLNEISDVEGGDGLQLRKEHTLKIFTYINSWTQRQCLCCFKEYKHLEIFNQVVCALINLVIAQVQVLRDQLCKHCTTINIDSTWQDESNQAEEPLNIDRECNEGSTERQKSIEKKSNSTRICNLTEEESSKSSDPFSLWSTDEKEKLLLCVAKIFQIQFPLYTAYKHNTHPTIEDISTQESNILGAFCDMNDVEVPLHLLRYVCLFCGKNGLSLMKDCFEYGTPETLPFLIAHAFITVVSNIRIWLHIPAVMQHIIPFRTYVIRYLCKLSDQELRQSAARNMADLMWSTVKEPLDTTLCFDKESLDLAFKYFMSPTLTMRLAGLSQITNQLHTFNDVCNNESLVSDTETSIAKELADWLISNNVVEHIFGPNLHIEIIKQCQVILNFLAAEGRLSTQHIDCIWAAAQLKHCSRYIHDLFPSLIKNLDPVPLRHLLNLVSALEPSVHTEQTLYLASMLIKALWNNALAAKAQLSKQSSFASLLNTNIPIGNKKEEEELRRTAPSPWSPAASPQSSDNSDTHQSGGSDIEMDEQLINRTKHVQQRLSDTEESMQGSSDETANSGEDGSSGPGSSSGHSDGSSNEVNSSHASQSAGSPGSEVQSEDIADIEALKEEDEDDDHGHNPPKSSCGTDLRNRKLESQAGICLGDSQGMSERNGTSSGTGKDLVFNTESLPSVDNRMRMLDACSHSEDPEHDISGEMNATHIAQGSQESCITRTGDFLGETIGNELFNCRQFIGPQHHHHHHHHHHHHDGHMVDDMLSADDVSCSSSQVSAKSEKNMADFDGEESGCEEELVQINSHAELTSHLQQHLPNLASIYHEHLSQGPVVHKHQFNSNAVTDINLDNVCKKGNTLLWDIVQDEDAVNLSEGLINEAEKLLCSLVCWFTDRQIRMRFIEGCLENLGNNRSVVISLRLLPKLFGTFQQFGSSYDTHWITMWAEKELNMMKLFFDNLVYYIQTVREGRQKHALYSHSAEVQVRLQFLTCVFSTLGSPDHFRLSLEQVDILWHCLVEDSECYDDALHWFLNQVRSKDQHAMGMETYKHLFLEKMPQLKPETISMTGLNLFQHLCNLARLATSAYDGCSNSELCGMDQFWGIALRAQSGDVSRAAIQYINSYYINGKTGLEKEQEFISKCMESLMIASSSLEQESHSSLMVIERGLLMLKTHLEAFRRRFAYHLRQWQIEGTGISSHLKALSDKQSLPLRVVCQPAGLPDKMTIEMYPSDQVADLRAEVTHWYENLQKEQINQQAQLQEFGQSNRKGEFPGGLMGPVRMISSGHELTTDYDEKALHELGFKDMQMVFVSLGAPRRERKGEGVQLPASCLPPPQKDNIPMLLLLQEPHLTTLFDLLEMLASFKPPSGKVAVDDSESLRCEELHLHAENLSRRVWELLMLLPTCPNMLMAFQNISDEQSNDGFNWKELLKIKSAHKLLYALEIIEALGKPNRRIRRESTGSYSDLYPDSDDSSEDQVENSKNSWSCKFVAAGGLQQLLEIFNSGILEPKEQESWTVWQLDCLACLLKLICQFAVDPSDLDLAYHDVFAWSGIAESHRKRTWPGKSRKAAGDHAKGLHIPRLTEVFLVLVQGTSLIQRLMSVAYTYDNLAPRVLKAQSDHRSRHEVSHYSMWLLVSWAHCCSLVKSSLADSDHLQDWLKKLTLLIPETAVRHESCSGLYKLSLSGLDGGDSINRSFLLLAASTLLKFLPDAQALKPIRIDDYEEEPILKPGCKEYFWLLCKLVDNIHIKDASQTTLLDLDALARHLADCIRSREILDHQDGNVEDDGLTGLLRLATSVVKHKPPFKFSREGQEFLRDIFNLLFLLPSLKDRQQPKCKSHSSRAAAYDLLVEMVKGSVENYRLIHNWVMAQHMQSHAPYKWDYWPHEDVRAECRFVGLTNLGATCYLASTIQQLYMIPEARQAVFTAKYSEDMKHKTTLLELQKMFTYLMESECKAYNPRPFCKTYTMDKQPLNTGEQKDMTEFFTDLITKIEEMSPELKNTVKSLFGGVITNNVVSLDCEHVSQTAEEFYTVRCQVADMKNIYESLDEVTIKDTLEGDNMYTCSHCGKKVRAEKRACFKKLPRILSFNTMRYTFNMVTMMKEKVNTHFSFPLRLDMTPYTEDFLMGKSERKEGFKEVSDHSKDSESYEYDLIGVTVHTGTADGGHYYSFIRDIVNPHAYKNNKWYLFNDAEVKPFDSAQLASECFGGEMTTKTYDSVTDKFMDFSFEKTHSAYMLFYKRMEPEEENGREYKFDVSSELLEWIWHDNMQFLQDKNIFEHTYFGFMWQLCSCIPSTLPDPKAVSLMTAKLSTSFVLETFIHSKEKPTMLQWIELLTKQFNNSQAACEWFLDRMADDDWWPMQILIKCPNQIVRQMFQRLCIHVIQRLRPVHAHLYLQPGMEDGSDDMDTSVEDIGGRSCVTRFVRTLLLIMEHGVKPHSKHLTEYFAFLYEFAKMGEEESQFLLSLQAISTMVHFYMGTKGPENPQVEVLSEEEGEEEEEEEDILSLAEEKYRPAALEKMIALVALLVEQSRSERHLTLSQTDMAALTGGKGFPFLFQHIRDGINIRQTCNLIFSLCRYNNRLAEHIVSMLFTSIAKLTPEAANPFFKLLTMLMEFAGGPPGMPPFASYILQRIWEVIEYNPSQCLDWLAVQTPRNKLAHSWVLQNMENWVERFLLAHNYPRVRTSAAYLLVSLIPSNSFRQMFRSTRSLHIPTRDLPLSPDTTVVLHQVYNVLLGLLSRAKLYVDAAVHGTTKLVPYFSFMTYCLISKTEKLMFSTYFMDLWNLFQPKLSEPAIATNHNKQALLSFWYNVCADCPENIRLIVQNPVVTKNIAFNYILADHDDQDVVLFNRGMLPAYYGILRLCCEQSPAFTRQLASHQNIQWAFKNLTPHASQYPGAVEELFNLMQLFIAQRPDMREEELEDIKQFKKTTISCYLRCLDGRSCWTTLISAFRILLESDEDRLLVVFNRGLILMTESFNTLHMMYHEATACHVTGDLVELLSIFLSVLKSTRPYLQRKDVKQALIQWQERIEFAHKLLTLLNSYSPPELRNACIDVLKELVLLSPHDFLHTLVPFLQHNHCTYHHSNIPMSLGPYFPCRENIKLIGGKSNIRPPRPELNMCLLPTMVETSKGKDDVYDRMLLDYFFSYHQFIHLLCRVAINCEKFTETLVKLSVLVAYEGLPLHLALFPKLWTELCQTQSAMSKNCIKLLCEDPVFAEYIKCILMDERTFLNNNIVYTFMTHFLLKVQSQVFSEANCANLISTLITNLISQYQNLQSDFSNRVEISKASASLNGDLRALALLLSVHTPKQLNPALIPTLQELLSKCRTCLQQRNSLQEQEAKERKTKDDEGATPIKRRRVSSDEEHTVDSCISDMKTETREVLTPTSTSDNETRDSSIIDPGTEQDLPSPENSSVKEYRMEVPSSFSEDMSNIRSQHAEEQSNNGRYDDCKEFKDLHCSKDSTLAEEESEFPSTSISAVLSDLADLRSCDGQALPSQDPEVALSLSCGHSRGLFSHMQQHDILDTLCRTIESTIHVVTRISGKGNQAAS
# Outline: (§1)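 Each value is an average log2 ratio of fragment to vehicle, tested by unpaired t-test. The underlying Spectronaut label-free quantities were global-median-normalised, and only proteins with ≥2 unique peptides were included. Triplicate HEK293T lysate samples (495 µg) were exposed to fragment at 200 µM or vehicle for 3 h, then to Biotin-Ahx-Ub-VS at 0.5 µM final for 1 h, before NeutrAvidin enrichment of labelled DUBs, LysC and trypsin digestion, and diaPASEF LC-MS/MS.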
# USP36 = target: T1, USP36 (UniProt Q9P275)
# T1 sequence (whole entry): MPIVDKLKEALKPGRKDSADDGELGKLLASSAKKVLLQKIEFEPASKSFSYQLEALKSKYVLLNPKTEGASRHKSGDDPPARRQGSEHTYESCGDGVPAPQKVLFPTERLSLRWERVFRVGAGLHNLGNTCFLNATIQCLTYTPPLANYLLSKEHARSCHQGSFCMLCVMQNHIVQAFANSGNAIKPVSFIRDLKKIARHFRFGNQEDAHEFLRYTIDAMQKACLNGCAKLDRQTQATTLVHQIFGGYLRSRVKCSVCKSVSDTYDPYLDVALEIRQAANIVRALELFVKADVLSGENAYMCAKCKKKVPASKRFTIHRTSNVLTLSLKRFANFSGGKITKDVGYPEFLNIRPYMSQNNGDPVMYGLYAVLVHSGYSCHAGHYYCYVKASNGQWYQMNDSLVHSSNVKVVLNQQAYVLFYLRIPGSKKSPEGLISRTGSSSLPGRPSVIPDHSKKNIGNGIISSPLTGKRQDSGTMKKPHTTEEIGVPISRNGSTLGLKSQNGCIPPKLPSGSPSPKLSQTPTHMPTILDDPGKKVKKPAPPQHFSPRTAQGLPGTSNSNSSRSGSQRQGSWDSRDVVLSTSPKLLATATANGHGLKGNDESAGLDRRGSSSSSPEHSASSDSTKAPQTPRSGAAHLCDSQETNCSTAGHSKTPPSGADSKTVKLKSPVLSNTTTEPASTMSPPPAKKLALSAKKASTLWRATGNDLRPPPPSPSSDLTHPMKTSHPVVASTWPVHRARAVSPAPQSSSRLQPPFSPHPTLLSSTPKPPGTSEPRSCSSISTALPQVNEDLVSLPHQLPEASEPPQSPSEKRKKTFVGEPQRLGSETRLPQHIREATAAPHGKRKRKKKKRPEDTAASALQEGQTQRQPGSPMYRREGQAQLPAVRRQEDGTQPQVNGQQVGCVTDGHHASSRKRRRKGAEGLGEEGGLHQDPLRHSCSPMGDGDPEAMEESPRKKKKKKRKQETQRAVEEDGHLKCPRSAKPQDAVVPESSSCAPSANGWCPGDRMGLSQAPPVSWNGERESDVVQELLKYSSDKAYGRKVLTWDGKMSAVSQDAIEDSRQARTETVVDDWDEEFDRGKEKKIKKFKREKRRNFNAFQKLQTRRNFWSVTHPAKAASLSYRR
# Outline: as §1
# USP38 = target: T2, USP38 (UniProt Q8NB14)
# T2 sequence (whole entry): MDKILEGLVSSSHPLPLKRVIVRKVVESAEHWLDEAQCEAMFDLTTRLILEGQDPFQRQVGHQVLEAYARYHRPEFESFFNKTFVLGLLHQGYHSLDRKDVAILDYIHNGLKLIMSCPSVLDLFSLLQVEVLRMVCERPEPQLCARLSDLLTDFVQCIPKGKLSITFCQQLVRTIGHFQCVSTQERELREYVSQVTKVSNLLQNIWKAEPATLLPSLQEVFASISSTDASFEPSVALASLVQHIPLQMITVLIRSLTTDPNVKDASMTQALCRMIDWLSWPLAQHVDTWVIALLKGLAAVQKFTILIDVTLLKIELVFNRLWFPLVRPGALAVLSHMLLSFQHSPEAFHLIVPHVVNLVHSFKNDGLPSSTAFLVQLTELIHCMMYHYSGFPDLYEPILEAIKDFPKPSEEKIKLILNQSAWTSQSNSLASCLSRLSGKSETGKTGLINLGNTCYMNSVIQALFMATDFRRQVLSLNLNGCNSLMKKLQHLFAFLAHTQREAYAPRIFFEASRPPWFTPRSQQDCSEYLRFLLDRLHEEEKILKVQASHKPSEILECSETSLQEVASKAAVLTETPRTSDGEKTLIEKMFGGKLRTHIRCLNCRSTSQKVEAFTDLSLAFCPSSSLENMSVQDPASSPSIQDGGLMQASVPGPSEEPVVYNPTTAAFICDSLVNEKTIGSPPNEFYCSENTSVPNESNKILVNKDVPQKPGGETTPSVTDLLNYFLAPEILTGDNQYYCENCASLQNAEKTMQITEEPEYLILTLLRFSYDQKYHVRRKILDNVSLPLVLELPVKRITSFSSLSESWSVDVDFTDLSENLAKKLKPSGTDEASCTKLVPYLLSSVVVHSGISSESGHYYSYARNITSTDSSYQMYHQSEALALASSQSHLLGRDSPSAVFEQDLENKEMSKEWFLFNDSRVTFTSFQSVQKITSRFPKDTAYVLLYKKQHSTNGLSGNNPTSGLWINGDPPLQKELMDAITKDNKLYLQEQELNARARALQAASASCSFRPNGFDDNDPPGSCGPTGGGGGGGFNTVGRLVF
# Outline: as §1
# USP39 = target: T3, USP39 (UniProt Q53GS9)
# T3 sequence (whole entry): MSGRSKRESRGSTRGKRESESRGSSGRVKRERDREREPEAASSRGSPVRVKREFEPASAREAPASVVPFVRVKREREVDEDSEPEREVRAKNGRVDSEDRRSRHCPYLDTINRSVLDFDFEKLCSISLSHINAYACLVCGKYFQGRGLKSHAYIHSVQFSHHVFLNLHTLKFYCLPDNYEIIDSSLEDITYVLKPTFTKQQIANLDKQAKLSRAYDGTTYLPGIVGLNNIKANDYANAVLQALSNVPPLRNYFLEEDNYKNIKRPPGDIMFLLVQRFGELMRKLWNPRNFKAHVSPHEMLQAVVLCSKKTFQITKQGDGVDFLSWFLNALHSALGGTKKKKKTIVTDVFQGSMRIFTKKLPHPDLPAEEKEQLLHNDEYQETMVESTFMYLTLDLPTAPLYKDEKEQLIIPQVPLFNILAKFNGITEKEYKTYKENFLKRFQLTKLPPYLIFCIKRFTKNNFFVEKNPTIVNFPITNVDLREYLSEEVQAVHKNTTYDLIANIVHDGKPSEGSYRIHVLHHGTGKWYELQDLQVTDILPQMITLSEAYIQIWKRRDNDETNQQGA
# Outline: as §1
# USP4 = target: T4, USP4 (UniProt Q13107)
# T4 sequence (whole entry): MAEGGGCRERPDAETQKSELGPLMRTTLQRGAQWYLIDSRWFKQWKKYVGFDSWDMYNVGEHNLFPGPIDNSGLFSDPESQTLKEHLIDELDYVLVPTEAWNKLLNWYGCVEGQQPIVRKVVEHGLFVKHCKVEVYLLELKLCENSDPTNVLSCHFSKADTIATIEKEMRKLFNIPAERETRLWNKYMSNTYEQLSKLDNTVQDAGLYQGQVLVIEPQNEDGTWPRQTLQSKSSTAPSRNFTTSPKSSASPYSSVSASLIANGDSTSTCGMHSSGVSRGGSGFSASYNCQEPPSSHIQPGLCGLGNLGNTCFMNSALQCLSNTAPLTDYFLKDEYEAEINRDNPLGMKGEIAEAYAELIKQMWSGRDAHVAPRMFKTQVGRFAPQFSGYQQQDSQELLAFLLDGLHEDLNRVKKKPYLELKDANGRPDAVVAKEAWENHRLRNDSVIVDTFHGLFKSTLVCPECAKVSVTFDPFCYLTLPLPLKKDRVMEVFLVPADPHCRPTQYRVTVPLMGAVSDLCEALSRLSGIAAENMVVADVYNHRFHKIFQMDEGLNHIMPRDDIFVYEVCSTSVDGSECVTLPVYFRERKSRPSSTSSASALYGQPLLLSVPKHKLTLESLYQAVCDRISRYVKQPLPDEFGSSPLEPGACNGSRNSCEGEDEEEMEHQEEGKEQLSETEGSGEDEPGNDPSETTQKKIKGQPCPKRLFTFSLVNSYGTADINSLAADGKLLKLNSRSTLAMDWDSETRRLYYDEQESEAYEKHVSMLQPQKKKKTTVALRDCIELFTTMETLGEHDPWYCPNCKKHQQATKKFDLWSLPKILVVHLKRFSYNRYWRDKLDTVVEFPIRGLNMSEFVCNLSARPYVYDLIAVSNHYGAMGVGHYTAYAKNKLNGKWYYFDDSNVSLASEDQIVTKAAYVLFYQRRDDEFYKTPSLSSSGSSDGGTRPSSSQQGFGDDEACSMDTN
# Outline: as §1
smiles,measurement,setting,value
O=C(CCl)N1CCN(C(=O)N2CCCCC2)CC1,log2 ratio of Biotin-Ahx-Ub-VS probe labelling,USP34,-0.512
same,log2 ratio of Biotin-Ahx-Ub-VS probe labelling,USP36,-0.269
same,log2 ratio of Biotin-Ahx-Ub-VS probe labelling,USP38,-1.04 (active)
same,log2 ratio of Biotin-Ahx-Ub-VS probe labelling,USP39,-0.223
same,log2 ratio of Biotin-Ahx-Ub-VS probe labelling,USP4,-1.05 (active)
